# Compound activity deposited in PubChem BioAssay by National Center for Advancing Translational Sciences (NCATS).
# In the library only some 2.8% were active in any assay of this set; here they are far more common.
# IP6K1 inhibitor: Primary qHTS assay for small molecule inhibitors of Inositol hexaphosphate kinase 1 (IP6K1) | Inositol hexakisphosphate kinase 1 (Homo sapiens), Q92551 | IP6K1 kinase, ADP-Glo luminescence, 2 h; active compounds read low | activity change, % (series mostly up to about 58 µM) | AID 1645851, 2021 | actives 0.81% (n = 140,000); in the data active = activity change below about -25%; note: % is set by controls: 0 for no effect and ±100 for the full control effect
#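 ADP-Glo luminescence measures ADP made by human IP6K1 during a 2 h RT reaction with ATP/IP6 (mix at 1.3 mM/130 uM); top library doses 57.5 and 19.1 uM final.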
# KDM5B inh: Primary screen for KDM5B Histone Demethylases FDH-coupled qHTS | Lysine-specific demethylase 5B (Homo sapiens), Q9UGL1 | KDM5B demethylase, FDH-coupled NADH fluorescence (FDH is formaldehyde dehydrogenase) | Potency, µM (doses to about 57.7 µM), usual class: inhibitors | actives 2.6% (n = 220,000); active = well fitted inhibition curve with a large enough effect; inconclusive = small, poorly fitted or top-dose-only effect; inactive = no such curve, though single readings can be large or run the other way; note: potency is the fitted concentration of half-maximal effect; 0% is about no effect; nearly all actives have a fitted effect of over 70% in size
#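 qHTS format, multiple compound concentrations. Buffer 50 mM HEPES pH 7.5/0.01% Tween-20; 200 nM KDM5BΔAP final; 10 min compound preincubation; substrate-mix levels 12.5 µM peptide, 25 µM α-KG, 0.25 mM NAD⁺; 30 min RT; ΔRFU.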
# Starred values were filed as active, the others as inactive; i = inactive; ? = inconclusive; nt = no result given; ! = not confirmed by another sample.
SMILES,IP6K1 inhibitor,KDM5B inh
Cc1ccccc1CC(=O)N1CCC[C@H]1c1nc(-c2ccccc2)no1,0,i
Cc1ccc(C)c(-n2nc(-c3c(C)nc4scc(CC(=O)NC(C)C(C)C)n4c3=O)cc2C)c1 (configuration not stated),27,?
CSc1ccc(-c2cccc(C(=O)NCC(=O)NC(C)C)c2)cc1,-4,nt
COc1cccc(-c2cc(-c3cccnc3)c3cncn3c2)c1OC,3,35µM*
Cn1ncc2c(C(=O)NCC3CCCCCC3)cc(-c3ccccc3F)nc21,6,nt
CC(C)c1cnc(N2CCC(COc3ccc4c(cnn4CCC(=O)O)c3)CC2)nc1,-3,?
COc1ncccc1-c1nc2cc(C(=O)Nc3ccc(C)cc3)ccc2o1,3,nt
Cc1cccc(CN(C(=O)c2ccco2)c2ccc(CC(=O)N(C)Cc3ccccc3)cc2)c1,5,28µM*
Cc1ccc(N/C=C/C(=O)c2cccc(Cl)c2)cc1,nt,i
c1coc(-c2nc3ccncc3[nH]2)c1,23,32µM*!
O=C1Nc2ccc(-c3cccs3)cc2C(=O)N2CC[C@H](NS(=O)(=O)c3ccc(Cl)cc3)C[C@@H]12,-5,32µM*
COc1ccccc1-c1cccc(CN2CCC(NC(=O)N(C)C)CC2)c1,14,nt
CCc1noc(-c2cccn3c(CNC(=O)COc4ccccc4)nnc23)n1,-7,32µM*
COC(=O)N1CCCC1C(=O)N1CCC(c2ccccc2)CC1 (configuration not stated),2,nt
c1ccc(Nc2cc3c(cn2)CN(Cc2ccc4[nH]ccc4c2)CCN3)cc1,-22,?
COCCCNC(=O)C1(C)CN(Cc2ccccc2)Cc2ccc(NCC(C)C)nc21 (configuration not stated),13,i
Fc1ccccc1-c1nc(NCc2ccccc2)c2ccccc2n1,nt,i
COc1ncccc1-c1cc(-c2cccnc2)c2cncn2c1,-18,35µM*
CSc1ccc(CN(C)CC(=O)NC(=O)NCc2ccccc2)cc1,nt,i
CCCCc1ncc(-c2c(-c3ccccc3)ncn2CCC2CCCN2C)[nH]1 (configuration not stated),2,10µM*
O=C(c1ccc2oc(-c3ccnc(Cl)c3)nc2c1)N1CCOCC1,-14,nt
O=C(NC1CCCCCC1)c1nc2sccn2c1-c1ccncc1,14,nt
CN(C)c1ccc(-c2nc(C3CCOC3)no2)cc1 (configuration not stated),-2,i
CC(C)(C)c1nnc2ccc(C(=O)NCc3cccs3)cn12,20,nt
Cc1nc2scc(CC(=O)N3CCCC3)n2c(=O)c1-c1cc(C)n(-c2ccc(C(C)C)cc2)n1,15,25µM*
SMILES,IP6K1 inhibitor,KDM5B inh
O=C(NCCc1ccccc1)N1CCC(c2noc(COc3ccc(F)cc3)n2)C1 (configuration not stated),6,nt
COc1ccc(NC(=O)O[C@@H]2CO[C@H]3[C@@H]2OC[C@@H]3Nc2nccc(-c3cccs3)n2)cc1,-13,i
Cc1cccc(-n2nc(-c3c(C)nc4scc(CC(=O)NCc5ccccc5)n4c3=O)cc2C)c1,28,?
COc1ccc(-c2nc(-c3c(C)noc3C)cc3c2cc(C)n3CCN(C)C)cn1,-11,40µM*
COc1cccc(-c2cccc(C(=O)N3CCCC3C(=O)N3CCC(c4ccccc4)CC3)c2)c1 (configuration not stated),-8,nt
O=C(CCc1ccccc1)NC1CCN(c2nnc3ccccn23)CC1,20,25µM*
CC(C)N(CCCCOCC(=O)NS(C)(=O)=O)c1cnc(-c2ccccc2)c(-c2ccccc2)n1,-6,nt
CCn1cnc2c1c(=O)n(CC(=O)Nc1ccc3c(c1)OCCO3)c(=O)n2Cc1ccccc1,nt,i
COc1ccc(-c2noc([C@@H]3CCCN3C(=O)Cc3ccccc3C)n2)cc1OC,4,28µM*
COc1nccnc1NC1CCN(C(=O)NCc2ccc(F)cc2)CC1,-4,28µM*
CCCc1noc(-c2ccn3c(CNC(=O)Cc4ccccc4OC)nnc3c2)n1,18,18µM*
c1cnc2[nH]cc(-c3nc4ccncc4[nH]3)c2c1,5,35µM*!
CCc1nn(-c2ccc(OC)cc2)c(Oc2ccccc2F)c1CCC(=O)NCCOC,-5,25µM*
Cc1ccc(-c2cc(C(=O)NCc3cnn(C)c3)c3cc(Br)ccc3n2)cc1,-17,i
Cc1nnc(CN(C)c2ccc(-c3nc(-c4cccc(Cl)c4)no3)cn2)o1,-3,28µM*
COc1cc(F)ccc1-c1nccc2c(=O)cc(-c3cnn(C)c3)oc12,38,?
O=C(NC1CCCC1)c1cc(C2CC2)nc2onc(C3CCNCC3)c12,6,79µM*
CSc1ccc(-c2cccc(C(=O)NCCNC(=O)Cc3ccc(F)cc3)c2)cc1,9,nt
Cc1ccc2c(C(=O)N3CCN(c4ccccc4)CC3)cc(NC(=O)C(C)C)cc2n1,27,?
CSc1ccc(-c2cccc(CN3CCC(NC(=O)c4ccccc4F)CC3)c2)cc1,3,nt
CCCCCNC(=O)C1CCCN1c1nccc(Nc2ccc(C)cc2)n1 (configuration not stated),-3,nt
COc1cccc(NC(=O)c2ccc3c(c2)NC(C)(CCCCN2CCOCC2)CO3)c1 (configuration not stated),-11,?
Cc1cc(CNC(=O)c2cc(-c3ccnn3C)cc3c2OCCN3C)no1,-2,?
COc1ccc(Nc2ccnc(N3CCC(N[S+](=O)([O-])c4cccs4)CC3)n2)cc1,7,nt
CCc1noc(-c2cccn3c(CNC(=O)Cc4c[nH]c5ccccc45)nnc23)n1,13,?
NC(=O)c1cccc(-c2ccc3c(n2)CN(Cc2ccc(F)cc2)C(=O)CO3)c1,10,35µM*
COc1ccc(-c2nn(-c3ccccc3)cc2CN2CCC(F)CC2)c(F)c1,-12,?
